The list is not random: actives were taken first. Their share in the collection is about 3.6%.
KAT2A inh = qHTS Assay for Inhibitors of GCN5L2; Histone acetyltransferase KAT2A (Homo sapiens), Q92830; GCN5L2 HAT assay, ThioGlo1 CoA-SH fluorescence; Potency, µM (titrated, usually from 58.9 µM), without a hit: top-dose activity change, negative = inhibition, most hits filed as inhibitors; 390,000 tested, 0.21% active; further: potency means the concentration at half of the fitted maximal effect; on the % scale 0 is the no-effect control and ±100 the full control effect
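Preincubate 20nM GCN5L2 with compound 15 min, RT → add 50uM ThioGlo1 + 75uM H3(1-25) + 70uM acetyl-CoA → read fluorescence 0 and 20 min. Primary qHTS; fluorescent artifacts likely.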
PI5P4Ka inh = qHTS for Inhibitors of phosphatidylinositol 5-phosphate 4-kinase (PI5P4K); AID 652105, 2013; PI5P4Kalpha enzyme, ADP-Glo luminescence, 60 min; stronger effect = lower value; 330,000 tested, 1.2% active; Phosphatidylinositol 5-phosphate 4-kinase type-2 alpha (Homo sapiens), P48426; max response, %; active means max response of -50% or lower; inconclusive means between -30% and -50%; inactive means -30% or higher; further: value at the top dose of about 77 µM; on the % scale 0 is the no-effect control and ±100 the full control effect
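ADP-Glo luminescence end-point read after a 60 min room-temperature kinase reaction of PI5P4Kalpha plus substrate, initiated with ATP at 5 microM final. Buffer: 0.038 M HEPES pH 7.4, EGTA, 0.1% CHAPS, 5% DMSO.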
VDR inh = Inhibitors of the vitamin D receptor (VDR): qHTS | VDR-SRC2-3 peptide fluorescence polarization, 2 h | Potency, µM, without a hit: max response, negative = inhibition, most hits filed as inhibitors | 400,000 tested, 0.93% active; further: potency means the concentration at half of the fitted maximal effect; on the % scale 0 is the no-effect control and ±100 the full control effect
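VDR–SRC2-3 interaction, FP format. Cmpds 23 nl via pintool, brief spin, 2 h ambient incubation.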
Rango complex inh = qHTS Assay for Inhibitors of Rango (Ran-regulated importin-beta cargo) - Importin beta complex formation; AID 540263, 2011; 340,000 tested, 0.031% active; Potency, µM (titrated, usually from 92.2 µM), for inactives: at the highest dose inhibition of complex formation; Rango CFP/YFP FRET sensor + importin beta, 45 min; Importin subunit beta-1 (Homo sapiens), Q14974; calls by dose curve;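 further: potency means the concentration at half of the fitted maximal effect; 0% = DMSO wells and 100% = buffer wells lacking importin beta; nearly all actives have a fitted effect of over 15% in size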
Target sequence (Q14974 whole entry, looked up): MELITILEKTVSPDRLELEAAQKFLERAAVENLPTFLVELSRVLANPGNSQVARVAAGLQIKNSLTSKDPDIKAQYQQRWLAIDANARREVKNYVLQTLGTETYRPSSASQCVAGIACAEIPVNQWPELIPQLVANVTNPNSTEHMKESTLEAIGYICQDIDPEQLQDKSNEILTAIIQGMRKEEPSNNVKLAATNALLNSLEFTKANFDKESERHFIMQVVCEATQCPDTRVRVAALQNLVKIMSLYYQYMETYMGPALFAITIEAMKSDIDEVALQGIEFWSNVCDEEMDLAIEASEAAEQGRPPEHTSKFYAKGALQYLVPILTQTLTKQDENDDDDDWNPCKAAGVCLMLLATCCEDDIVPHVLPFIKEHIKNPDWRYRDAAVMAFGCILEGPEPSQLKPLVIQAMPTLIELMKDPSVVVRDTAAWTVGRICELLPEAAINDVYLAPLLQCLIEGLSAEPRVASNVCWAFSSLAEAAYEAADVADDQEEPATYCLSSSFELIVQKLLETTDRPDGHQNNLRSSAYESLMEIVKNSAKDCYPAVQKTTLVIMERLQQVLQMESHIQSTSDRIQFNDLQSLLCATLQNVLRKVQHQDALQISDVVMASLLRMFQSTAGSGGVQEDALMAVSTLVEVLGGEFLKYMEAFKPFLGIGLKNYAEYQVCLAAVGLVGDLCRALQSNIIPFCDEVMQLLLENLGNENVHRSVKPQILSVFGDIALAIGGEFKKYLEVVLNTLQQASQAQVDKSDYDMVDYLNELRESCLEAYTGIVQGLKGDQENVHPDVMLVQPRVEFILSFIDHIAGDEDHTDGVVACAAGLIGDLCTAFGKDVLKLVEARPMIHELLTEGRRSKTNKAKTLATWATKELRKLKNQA
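Inhibition scored from the CFP 486 nm/YFP 530 nm FRET ratio 45 min after adding 0.125 microM importin beta to 50 nM Rango biosensor preincubated 5 min with compound (room temperature, PBS with DTT, Tween-20, BSA). No-importin wells as positive control.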
Rango release inh = qHTS Assay for Inhibitors of RanGTP induced Rango (Ran-regulated importin-beta cargo) - Importin beta complex dissociation; Biochemical FRET Rango-importin beta, RanGTP-induced dissociation; 340,000 tested, 0.071% active; Potency, µM (doses to about 46.1 µM), for the others: at the highest dose activity change, negative = inhibition; calls by dose curve; further: potency means the concentration at half of the fitted maximal effect; % of control where 0% means no effect; nearly all actives have a fitted effect of over 45% in size
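Rango (0.1 uM)–importin beta (0.25 uM) complex; RanGTP-RCC1 trigger; 45 min RT; CFP/YFP FRET read.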
PLK1 PBD block = qHTS for Inhibitors of PLK1-PDB (polo-like kinase 1 - polo-box domain): Primary Screen | Plk1 PBD binding of FITC phosphopeptide, fluorescence polarization | Serine/threonine-protein kinase PLK1 (Homo sapiens), P53350 | 360,000 tested, 2.8% active | Potency, µM, for inactives: max response, negative = inhibition, actives largely listed as inhibitors | AID 720504, 2013; further: potency means the concentration at half of the fitted maximal effect; series mostly up to about 57 µM; on the % scale 0 is the no-effect control and ±100 the full control effect; nearly all actives have a fitted effect of over 65% in size
* hit, by the source's call; ? = inconclusive; . = no result shown; ! = not confirmed by another sample; [ ] = dose if it differs, or a comment. Unless noted, the call rests on the fitted dose curve; in most records, active means well fitted curve in the direction sought with a large enough effect; inconclusive means small, poorly fitted or top-dose-only effect, or another doubt; inactive means no such curve, though single readings can be large; an effect the other way counts as inactive or inconclusive.

SMILES | KAT2A inh | PI5P4Ka inh | VDR inh | Rango complex inh | Rango release inh | PLK1 PBD block
CN1C(=O)C(=Cc2ccc(N3CCOCC3)c([N+](=O)[O-])c2)C(=O)N(C)C1=O | -2% | . | . | . | . | .
O=C(O)Cc1cccnc1C(=O)O | -3% | . | -4% | . | . | .
CCN(CCCNS(=O)(=O)c1ccc2c(c1)oc(=O)n2C)c1cccc(C)c1 | -16% | -18 | ? | 1% | -10% | 24µM*
O=C1NC(=O)N(c2ccc3c(c2)OCO3)C(=O)/C1=C\c1ccsc1 | -26% | -24 | ? | -2% | -6% | 4.7µM*
C[C@H](NC(C)(C)C)C(=O)c1cccc(Cl)c1 | -13%[21.4 µM] | . | 10% | . | . | .
Cc1ccc(N2C(=O)NC(=O)/C(=C\c3ccc(N4CCOCC4)cc3)C2=O)cc1 | 0% | ? | ? | 1% | 0% | 6µM*
CSCC[C@H](NC(=O)[C@H](Cc1ccccc1)NC(=O)CNC(=O)CNC(=O)[C@@H](N)Cc1ccc(O)cc1)C(=O)O | 6% | . | -1% | . | . | .
O=C1CN=C(c2ccccc2)c2cc(Cl)ccc2N1CC1CC1 | -17% | . | -24% | . | . | .
CC1CC[C@@]2(OC1)O[C@@H]1[C@@H](O)[C@H]3C4CC[C@H]5C[C@@H](O[C@@H]6O[C@H](CO)[C@H](O[C@@H]7O[C@H](CO)[C@@H](O)[C@H](O[C@@H]8OC[C@@H](O)[C@H](O)[C@H]8O)[C@H]7O[C@@H]7O[C@H](CO)[C@@H](O)[C@H](O[C@@H]8O[C@H](CO)[C@@H](O)[C@H](O)[C@H]8O)[C@H]7O)[C@H](O)[C@H]6O)[C@H](O)C[C@]5(C)C4CC[C@]3(C)[C@H]1[C@@H]2C (stereo not given in full) | 14%[0.501 µM] | . | -10% | . | . | .
O=C1NC(=O)N(Cc2ccc(F)cc2)C(=O)/C1=C\c1ccc(N2CCCC2)cc1 | -29% | -59* | 79µM* | 0% | 12% | 1.5µM*
CC(C)=CCCC1(C)C=Cc2c(O)c3c(c(CC=C(C)C)c2O1)OC12C(=CC4CC1C(C)(C)OC2(C/C=C(/C)C(=O)O)C4=O)C3=O (stereo not given) | 32µM* | . | 2.2µM* | . | . | .
CO[C@@H](C)[C@](O)(C(=O)OCC1=CCN2CC[C@@H](O)[C@H]12)C(C)C | 10%[21.4 µM] | . | 3% | . | . | .
CCn1cc(C=C2C(=O)NC(=O)NC2=O)c2ccccc21 | -12% | -25 | 5% | ? | -12% | 7%
CCCc1[nH][nH]c(=O)c1C(c1ccc(Cl)cc1)C(C#N)C#N (stereo not given) | -6% | . | -41% | -3% | 0% | 21µM*
CC(C)CC(=O)NC(Oc1ccc(Cl)cc1)C(Cl)(Cl)Cl (stereo not given) | 0.71µM* | 7 | 10% | -1% | 2% | -2%
CCOc1cc(/C=C2\C(=O)NC(=O)N(C)C2=O)cc([N+](=O)[O-])c1O | -26% | ? | -27% | -1% | 18% | 7.5µM*
Cc1ccnc(-n2c(C)cc(C=C3C(=O)N(C)C(=S)N(C)C3=O)c2C)c1 | -3% | ? | ? | ? | -28% | 1.2µM*
CCc1ccc(N2C(=O)NC(=O)/C(=C/c3cccn3CCOc3ccc(C(C)CC)cc3)C2=O)cc1 (stereo not given) | 0% | -53* | -8% | 3% | 3% | -11%
NC(=O)c1cc([N+](=O)[O-])cc([N+](=O)[O-])c1 | -3% | -1 | -4% | -1% | -1% | -16%
Cc1ccc2nc(C)n(-c3ccc(F)cc3)c(=O)c2c1 | -1% | -5 | -17% | 0% | -25% | 21µM*
CCN(CC)c1ccc(C=C2C(=O)N(C)C(=S)N(C)C2=O)o1 | -3% | -27 | -6% | 7% | 2% | 35%
CN(C)c1ccc(/C=C2\C(=O)NC(=O)N(CCc3ccc(F)cc3)C2=O)cc1 | -8% | -82* | 40µM* | ? | 1% | 1.1µM*
O=C(O)c1ccccc1SSc1ccccc1C(=O)O | -16% | -1 | ? | 2% | 11% | 12µM*
c1ccc(N2CCCC3(CCNCC3)C2)nc1 | 7% | . | 50µM* | . | . | .
Cc1cc(C)cc(N2C(=O)NC(=O)/C(=C\c3cccn3-c3ccccc3)C2=O)c1 | -3% | 0 | -8% | 1% | 1% | 2.1µM*
SMILES | KAT2A inh | PI5P4Ka inh | VDR inh | Rango complex inh | Rango release inh | PLK1 PBD block
C=C/C(=C/C(=O)C[C@H](C)C[C@@H](C)CC[C@H](O)[C@H](C)C(=O)C[C@@H](O)[C@H](C)[C@@H](C)OC(=O)C[C@@H](O)C1=C(C)C(=O)OC1=O)CC | 3.2µM* | . | ? | . | . | .
O=c1[nH]c(=S)[nH]c(O)c1/C=C1/C=c2ccccc2=N1 | ? | ? | -20% | -3% | -11% | 1.3µM*
COc1ccc(/C=C2/C(=O)NC(=O)N(c3ccccc3)C2=O)cc1CN1C(=O)c2ccccc2C1=O | -25% | -53* | 79µM* | -2% | 1% | 6µM*
CCN1C(=O)/C(=C/c2ccc(N(CC)CC)cc2OC)C(=O)NC1=S | -3% | ? | ? | -1% | -14% | 1.1µM*
Cc1ccccc1-c1cncnc1NCCc1cnc[nH]1 | -4% | . | -11% | . | . | .
CCCC(=O)NC(Oc1ccc(OC)cc1)C(Cl)(Cl)Cl (stereo not given) | -1% | -4 | -2% | 3% | 5% | -15%
CCCN1CCc2cc(O)cc3c2C1Cc1ccc(O)c(O)c1-3 (stereo not given) | -10% | . | 25µM* | . | . | .
CC1CC2CC(=O)C3CCCN4CCCC2[C@]34C1 (stereo not given in full) | -1% | . | 3% | . | . | .
CC(C)CCCC(C)C1CCC2C3CC(O)[C@@]4(O)CC(O)CC[C@@]4(C)C3CC[C@@]12C (stereo not given in full) | ? | . | 2% | . | . | .
CCCN1CCO[C@@H]2c3cc(O)ccc3OC[C@@H]21 | -17% | . | 2% | . | . | .
C/C(=C\[C@@H](N)C(=O)O)CP(=O)(O)O | -8% | . | -5% | . | . | .
Cc1ccc(/C=C2/C(=O)NC(=O)N(CCc3ccc(F)cc3)C2=O)o1 | -14% | -67* | 73% | 2% | -6% | 0.84µM*
CCN(CC)c1ccc(/C=C2\C(=O)NC(=S)N(C)C2=O)o1 | -2% | -3 | 8% | 16% | 13% | 91%
Cc1ccc(-n2c(O)c(/C=N/N3CCOCC3)c(=O)[nH]c2=S)cc1 | 33% | -12 | -13% | ? | 21% | -8%
COc1cc2c(c(OC)c1OC)-c1ccc(OC)c(=O)cc1[C@H](NC(C)=O)CC2 | 3%[21.4 µM] | . | 2% | . | . | .

Bioassay records from PubChem.
